VACV mCherry inh = inhibitors of vaccinia virus infection (mCherry reporter signal) | Vaccinia virus mCherry reporter infection, fluorescence | actives 0.63% (n = 310,000) | Potency, µM (top dose mostly 36.5 µM), hits mostly inhibitors; calls by dose curve; tested in A549 cells; also: nearly all actives have a fitted effect of over 35% in size
HCMV inh = inhibitors of human cytomegalovirus. HFF cells, HCMV-luciferase reporter, 72 h; stronger effect = lower value. activity change, negative = inhibition, % at 57.5 µM. actives 4.5% (n = 410,000). AID 1259415; in the data active = activity change below about -60%; inconclusive = no clear call, values can overlap the other calls; inactive = above about -39%
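Human foreskin fibroblasts infected with luciferase-reporter HCMV at MOI 1 PFU/cell, compounds at two doses. Luciferase measured 72 h post infection; normalized to buffer-only basal and Salinomycin (10uM) controls.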
FMDV inh = antivirals against foot and mouth disease virus; FMDV antiviral cell-based qHTS; AID 1159524; actives 1.2% (n = 410,000); Potency, µM (highest dose often 57.9 µM), most hits filed as inhibitors; calls by dose curve; tested in HEK293T cells; also: read-out not given here; nearly all actives have a fitted effect of over 45% in size
Lassa entry inh = Lassa virus entry inhibition. Lassa virus pseudotype entry inhibition, cell reporter. actives 1.2% (n = 300,000). Potency, µM (top dose mostly 37.9 µM), actives largely listed as inhibitors; calls by dose curve; tested in HEK293 cells; also: nearly all actives have a fitted effect of over 50% in size
Marburg entry inh = inhibitors of Marburg virus binding or cell entry. Marburg virus pseudotyped entry inhibition, cell reporter. Potency, µM (highest dose often 37.8 µM), actives largely listed as inhibitors. actives 1.8% (n = 300,000). AID 540276; calls by dose curve; tested in HEK293 cells
VACV Venus inh = vaccinia inhibition (Venus reporter); AID 720580; Vaccinia virus Venus reporter expression, fluorescence; Potency, µM (doses to about 36.5 µM), usual class: inhibitors; actives 0.46% (n = 330,000); calls by dose curve; tested in A549 cells; also: nearly all actives have a fitted effect of over 30% in size
Numbers stand for hits. Rows were chosen to be rich in hits. Some 6.5% of all compounds tested hit in one or more screens of this group.

What do the screens show for `COc1ccc(-c2cc(C(=O)Nc3ccc(C(N)=O)cc3)c3ccccc3n2)cc1OC`?
VACV mCherry inh: inactive; HCMV inh: -92; FMDV inh: inactive; Lassa entry inh: inactive; Marburg entry inh: inconclusive; VACV Venus inh: inactive

How did COc1ccc(-c2nnc3n2N=C(C)CS3)cc1 do in these assays?
HCMV inh: inactive; FMDV inh: inactive; Lassa entry inh: inactive; Marburg entry inh: inactive

Results for Cc1ccc(N2CCN(C(=O)c3ccccc3NC(=O)c3ccccc3C(=O)O)CC2)cc1 ?
VACV mCherry inh: inactive; HCMV inh: -103.0; FMDV inh: inactive; Lassa entry inh: inconclusive; Marburg entry inh: inactive; VACV Venus inh: inactive

What do the screens show for `CC(=O)c1cccc(NC(=O)CSc2nnc(C(C)N(C)C)n2-c2ccc(F)cc2)c1` (configuration not stated)?
VACV mCherry inh: inactive; HCMV inh: inactive; FMDV inh: inactive; Lassa entry inh: inactive; Marburg entry inh: inactive; VACV Venus inh: inactive

Results for COC(=O)c1ccccc1COc1cccn2c(N(C)CC3CC3)c(C)nc12 ?
VACV mCherry inh: inactive; HCMV inh: -99; FMDV inh: inactive; VACV Venus inh: inactive

How did Cc1ccccc1CN1CCN(C(=O)c2cc(-c3ccncc3)nc3ccccc23)CC1 do in these assays?
VACV mCherry inh: inactive; HCMV inh: inactive; FMDV inh: inconclusive; Lassa entry inh: inconclusive; Marburg entry inh: inconclusive; VACV Venus inh: inactive

How did Cc1ccc(NC(=O)c2cc(-c3cc(Cl)ccc3C)n[nH]2)cc1NS(C)(=O)=O do in these assays?
VACV mCherry inh: inactive; HCMV inh: -83; FMDV inh: 25µM; VACV Venus inh: inactive

Results for CC(C)(C)OC(=O)N[C@@H]1C=CC(=O)C1 ?
HCMV inh: inactive

Results for Cc1noc(C)c1S(=O)(=O)N(CC(=O)NCCc1ccc(Cl)cc1)c1ccc(C(C)C)cc1 ?
VACV mCherry inh: inactive; HCMV inh: inactive; FMDV inh: inactive; Lassa entry inh: inactive; Marburg entry inh: inconclusive; VACV Venus inh: inactive

How did CC(=O)N1CC(=O)N2[C@@H](CO)[C@H](c3ccc(Br)cc3)[C@@H]2C1 do in these assays?
HCMV inh: inactive

Results for CC(=O)NC(=S)NNC(=O)CCc1ccccc1 ?
HCMV inh: inactive; FMDV inh: inactive

What do the screens show for `COc1ccc(S(=O)(=O)Nc2ccc(CC#N)cc2)cc1`?
VACV mCherry inh: inactive; HCMV inh: inactive; FMDV inh: inactive; Lassa entry inh: inactive; Marburg entry inh: inactive; VACV Venus inh: inactive

Results for Cc1cc(C(=O)Nc2c(C)nn(Cc3ccc(F)cc3)c2C)no1 ?
VACV mCherry inh: inactive; HCMV inh: inactive; FMDV inh: inactive; Lassa entry inh: inactive; Marburg entry inh: inactive; VACV Venus inh: inactive

What do the screens show for `COc1ccc(C(=O)O/N=C(\N)Cc2cccs2)cc1OC`?
VACV mCherry inh: inactive; HCMV inh: inactive; FMDV inh: inactive; Lassa entry inh: 1.8µM; Marburg entry inh: inconclusive; VACV Venus inh: inactive

Results for Cc1ccc(-c2cc3nccc(-c4cc([N+](=O)[O-])ccc4O)n3n2)cc1 ?
VACV mCherry inh: inactive; HCMV inh: -62.9; FMDV inh: inactive; Lassa entry inh: inconclusive; Marburg entry inh: inactive; VACV Venus inh: inactive

How did Cc1csc(NCC(=O)c2c(C)[nH]c3ccccc23)n1 do in these assays?
VACV mCherry inh: inactive; VACV Venus inh: inactive

What do the screens show for `CCOC(=O)/C(C#N)=C/c1ccc(-c2ccc(C)cc2)o1`?
VACV mCherry inh: inactive; HCMV inh: inactive; FMDV inh: inactive; Lassa entry inh: inactive; VACV Venus inh: inactive

What do the screens show for `Nc1ccc(C(=O)NN2C(=O)[C@H](Cl)C2c2ccc(Cl)cc2)cc1` (some centres not stated)?
VACV mCherry inh: inconclusive; HCMV inh: inactive; FMDV inh: inconclusive; Lassa entry inh: 11µM; Marburg entry inh: 8.9µM; VACV Venus inh: inconclusive

How did CCOC(=O)N1CCc2c(sc(NCc3ccc(OC)c(OC)c3OC)c2C(=O)Nc2ccc(OC)cc2OC)C1 do in these assays?
VACV mCherry inh: inactive; HCMV inh: -80; FMDV inh: inconclusive; Lassa entry inh: inconclusive; VACV Venus inh: inactive

How did CC(C)(C)CC(=O)Nc1ccccc1N1CCN(c2ccccc2)CC1 do in these assays?
VACV mCherry inh: inactive; HCMV inh: inactive; FMDV inh: inactive; Lassa entry inh: inconclusive; Marburg entry inh: inconclusive; VACV Venus inh: inactive

Results for Cc1cc(N(C)NC(=S)Nc2ccccc2)nc(C)n1 ?
VACV mCherry inh: inactive; HCMV inh: -91; FMDV inh: inactive; Lassa entry inh: inactive; Marburg entry inh: inactive; VACV Venus inh: inactive
